Among the data in PubChem BioAssay (EPA / NIEHS) are AC50 and outcome values, retold here.

For test [1], the target named is Serine/threonine-protein phosphatase PP1-alpha catalytic subunit (Homo sapiens) (UniProt P62136). As to the kind of experiment: NVS_ENZ_hPPP1CA: NovaScreen (NVS) Enzymatic Assay for human Protein Phosphatase 1 Aatalytic subunit Alpha (PPP1CA) (AID 2283200). In short, it runs like this: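 Recombinant enzyme activity read by fluorescence with electrophoretic mobility shift separating substrate from product, 1.33 h after dosing; loss of signal vs DMSO baseline. Primary screen in duplicate at 25 uM; actives retested in concentration-response up to 50 uM.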
Chain of Serine/threonine-protein phosphatase PP1-alpha catalytic subunit (Homo sapiens) (P62136 whole entry, looked up): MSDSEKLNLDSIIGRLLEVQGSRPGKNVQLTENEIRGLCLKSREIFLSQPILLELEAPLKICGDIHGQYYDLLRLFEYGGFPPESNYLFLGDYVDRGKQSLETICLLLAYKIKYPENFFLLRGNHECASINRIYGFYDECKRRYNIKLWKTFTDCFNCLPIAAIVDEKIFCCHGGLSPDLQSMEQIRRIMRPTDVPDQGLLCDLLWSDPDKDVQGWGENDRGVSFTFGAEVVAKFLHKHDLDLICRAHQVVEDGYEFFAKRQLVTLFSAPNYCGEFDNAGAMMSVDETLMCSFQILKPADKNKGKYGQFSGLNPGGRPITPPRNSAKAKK

Test [2] concerns the target Tyrosine-protein phosphatase non-receptor type 14 (Homo sapiens) (UniProt Q15678). The experiment in a line: NVS_ENZ_hPTPN14: NovaScreen (NVS) Enzymatic Assay for human Protein Tyrosine Phosphatase Non-receptor Type 14 (PTPN14) (AID 2283206). The method in brief:
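Cell-free recombinant human PTPN14 with fluorescent substrate, read 0.5 h after dosing by fluorescence and electrophoretic mobility shift separating substrate from product. Primary screen at 25 uM in duplicate; hits run to 50 uM maximum; loss of signal versus DMSO.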

Test [3] addresses Tyrosine-protein phosphatase non-receptor type 13 (Homo sapiens) (UniProt Q12923). The experiment in a line: NVS_ENZ_hPTPN13: NovaScreen (NVS) Enzymatic Assay for human Protein Tyrosine Phosphatase Non-receptor Type 13 (PTPN13) (AID 2283205). The method in brief:
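Cell-free assay of recombinant human PTPN13 with a fluorescent substrate, product separated by electrophoretic mobility shift and read 0.5 h after dosing. Primary screen at 25 uM in duplicate, then concentration-response up to 50 uM. Loss of signal fitted against DMSO.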

Test [4] has as its target Tyrosine-protein phosphatase non-receptor type 11 (Homo sapiens) (UniProt Q06124). The experiment in a line: NVS_ENZ_hPTPN11: NovaScreen (NVS) Enzymatic Assay for human Protein Tyrosine Phosphatase Non-receptor Type 11 (PTPN11) (AID 2283202). The method in brief: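 Recombinant human PTPN11 activity on a fluorescent substrate, with substrate/product separated by electrophoretic mobility shift; read 0.5 h after dosing, loss of signal vs DMSO. Duplicate 25 uM screen, then concentration-response up to 50 uM.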

Test [5] addresses human Protein Tyrosine Phosphatase Receptor Type B (PTPRB), PTPRB (gene 5787) (UniProt P23467). As to the kind of experiment: NVS_ENZ_hPTPRB: NovaScreen (NVS) Enzymatic Assay for human Protein Tyrosine Phosphatase Receptor Type B (PTPRB) (AID 2283211). The method in brief: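 Recombinant human PTPRB with a fluorescent substrate, product separated by electrophoretic mobility shift; read 1 h after dosing. Primary screen in duplicate at 25 uM; actives then retested in concentration series; loss of signal versus DMSO.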

Test [6] addresses human Protein Tyrosine Phosphatase Receptor Type F (PTPRF), PTPRF (gene 5792) (UniProt P10586). As to the kind of experiment: NVS_ENZ_hPTPRF: NovaScreen (NVS) Enzymatic Assay for human Protein Tyrosine Phosphatase Receptor Type F (PTPRF) (AID 2283213). The method in brief:
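Cell-free fluorescence enzyme assay with recombinant protein and substrate; product separated by electrophoretic mobility shift. Read 1 h after dosing, single 25 uM duplicate screen, then concentration-response up to 50 uM; loss of signal vs DMSO.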

The target in test [7] is human Protein Phosphatase, Mg2+/Mn2+ Dependent 1A (PPM1A), PPM1A (gene 5494) (UniProt P35813). As to the kind of experiment: NVS_ENZ_hPPM1A: NovaScreen (NVS) Enzymatic Assay for human Protein Phosphatase, Mg2+/Mn2+ Dependent 1A (PPM1A) (AID 2283198). In short, it runs like this: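 Cell-free recombinant PPM1A phosphatase assay with fluorescent substrate, read 1 h after dosing by electrophoretic mobility shift. Chemicals screened in duplicate at 25 uM, then in concentration-response up to 50 uM; loss of activity versus DMSO.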
Chain of human Protein Phosphatase, Mg2+/Mn2+ Dependent 1A (PPM1A), PPM1A (gene 5494) (P35813 whole entry, looked up): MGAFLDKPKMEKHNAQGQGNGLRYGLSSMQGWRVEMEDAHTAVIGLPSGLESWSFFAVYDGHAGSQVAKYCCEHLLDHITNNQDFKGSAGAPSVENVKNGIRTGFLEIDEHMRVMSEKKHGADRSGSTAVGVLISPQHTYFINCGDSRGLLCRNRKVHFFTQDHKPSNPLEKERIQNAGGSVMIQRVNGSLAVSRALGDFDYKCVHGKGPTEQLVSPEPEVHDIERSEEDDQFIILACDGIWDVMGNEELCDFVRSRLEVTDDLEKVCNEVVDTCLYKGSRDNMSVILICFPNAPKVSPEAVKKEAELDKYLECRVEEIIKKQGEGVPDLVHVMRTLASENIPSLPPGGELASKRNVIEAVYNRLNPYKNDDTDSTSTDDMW

For test [8], the target named is human Protein Tyrosine Phosphatase Non-receptor Type 1 (PTPN1), PTPN1 (gene 5770) (UniProt P18031). The experiment in a line: NVS_ENZ_hPTPN1: NovaScreen (NVS) Enzymatic Assay for human Protein Tyrosine Phosphatase Non-receptor Type 1 (PTPN1) (AID 2283201). The method in brief:
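Cell-free fluorogenic-substrate activity assay on recombinant enzyme, read 1.33 h after dosing by fluorescence and electrophoretic mobility shift; loss of signal vs DMSO baseline. Primary screen in duplicate at 25 uM, hits then run in concentration-response up to 50 uM.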

Test [9] addresses Tyrosine-protein phosphatase non-receptor type 12 (Homo sapiens) (UniProt Q05209). As to the kind of experiment: NVS_ENZ_hPTPN12: NovaScreen (NVS) Enzymatic Assay for human Protein Tyrosine Phosphatase Non-receptor Type 12 (PTPN12) (AID 2283204). In short, it runs like this:
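Single-concentration duplicates (25 uM) preceded singleton concentration-response up to 50 uM for chemicals passing threshold. Cell-free recombinant PTPN12 activity was read 1.33 h after dosing via fluorescence after mobility-shift separation; loss of signal versus DMSO.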

For test [10], the target named is human Protein Tyrosine Phosphatase Non-receptor Type 6 (PTPN6), PTPN6 (gene 5777) (UniProt P29350). As to the kind of experiment: NVS_ENZ_hPTPN6: NovaScreen (NVS) Enzymatic Assay for human Protein Tyrosine Phosphatase Non-receptor Type 6 (PTPN6) (AID 2283210). In short, it runs like this:
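Cell-free assay with recombinant PTPN6 expressed in SF9 cells, fluorescent substrate, product separated from substrate by electrophoretic mobility shift; read 1.33 hours after dosing. Primary screen in duplicate at 25 uM, actives retested in concentration series; DMSO baseline.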

A word on the AC50: it is the midpoint of the concentration-response curve, whichever way the signal moves.

Results filed as inconclusive are left out. Activity calls are given as the source filed them. Rule for the calls: active = hit-call score of the fitted dose curve at least 0.9, where 1 is the maximum; inconclusive = response in the unintended direction; inactive = score below 0.9.

Chain of Tyrosine-protein phosphatase non-receptor type 11 (Homo sapiens) (Q06124 whole entry, looked up): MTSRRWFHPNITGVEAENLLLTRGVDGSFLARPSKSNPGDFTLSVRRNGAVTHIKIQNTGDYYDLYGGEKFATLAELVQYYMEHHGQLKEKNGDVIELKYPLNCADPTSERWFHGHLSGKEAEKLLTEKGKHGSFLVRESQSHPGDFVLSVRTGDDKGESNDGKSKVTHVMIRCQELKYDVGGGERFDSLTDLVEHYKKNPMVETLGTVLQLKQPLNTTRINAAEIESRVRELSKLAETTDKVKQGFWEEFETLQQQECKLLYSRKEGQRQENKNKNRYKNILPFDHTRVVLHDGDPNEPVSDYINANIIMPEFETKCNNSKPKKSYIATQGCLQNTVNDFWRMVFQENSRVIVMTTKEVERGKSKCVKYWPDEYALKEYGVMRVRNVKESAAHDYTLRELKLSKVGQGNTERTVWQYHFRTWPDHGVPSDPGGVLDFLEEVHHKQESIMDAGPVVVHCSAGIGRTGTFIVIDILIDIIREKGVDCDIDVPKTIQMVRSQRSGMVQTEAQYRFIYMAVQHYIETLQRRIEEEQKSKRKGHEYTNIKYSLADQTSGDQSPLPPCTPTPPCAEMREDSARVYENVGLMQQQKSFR
Chain of human Protein Tyrosine Phosphatase Receptor Type B (PTPRB), PTPRB (gene 5787) (P23467 whole entry, looked up): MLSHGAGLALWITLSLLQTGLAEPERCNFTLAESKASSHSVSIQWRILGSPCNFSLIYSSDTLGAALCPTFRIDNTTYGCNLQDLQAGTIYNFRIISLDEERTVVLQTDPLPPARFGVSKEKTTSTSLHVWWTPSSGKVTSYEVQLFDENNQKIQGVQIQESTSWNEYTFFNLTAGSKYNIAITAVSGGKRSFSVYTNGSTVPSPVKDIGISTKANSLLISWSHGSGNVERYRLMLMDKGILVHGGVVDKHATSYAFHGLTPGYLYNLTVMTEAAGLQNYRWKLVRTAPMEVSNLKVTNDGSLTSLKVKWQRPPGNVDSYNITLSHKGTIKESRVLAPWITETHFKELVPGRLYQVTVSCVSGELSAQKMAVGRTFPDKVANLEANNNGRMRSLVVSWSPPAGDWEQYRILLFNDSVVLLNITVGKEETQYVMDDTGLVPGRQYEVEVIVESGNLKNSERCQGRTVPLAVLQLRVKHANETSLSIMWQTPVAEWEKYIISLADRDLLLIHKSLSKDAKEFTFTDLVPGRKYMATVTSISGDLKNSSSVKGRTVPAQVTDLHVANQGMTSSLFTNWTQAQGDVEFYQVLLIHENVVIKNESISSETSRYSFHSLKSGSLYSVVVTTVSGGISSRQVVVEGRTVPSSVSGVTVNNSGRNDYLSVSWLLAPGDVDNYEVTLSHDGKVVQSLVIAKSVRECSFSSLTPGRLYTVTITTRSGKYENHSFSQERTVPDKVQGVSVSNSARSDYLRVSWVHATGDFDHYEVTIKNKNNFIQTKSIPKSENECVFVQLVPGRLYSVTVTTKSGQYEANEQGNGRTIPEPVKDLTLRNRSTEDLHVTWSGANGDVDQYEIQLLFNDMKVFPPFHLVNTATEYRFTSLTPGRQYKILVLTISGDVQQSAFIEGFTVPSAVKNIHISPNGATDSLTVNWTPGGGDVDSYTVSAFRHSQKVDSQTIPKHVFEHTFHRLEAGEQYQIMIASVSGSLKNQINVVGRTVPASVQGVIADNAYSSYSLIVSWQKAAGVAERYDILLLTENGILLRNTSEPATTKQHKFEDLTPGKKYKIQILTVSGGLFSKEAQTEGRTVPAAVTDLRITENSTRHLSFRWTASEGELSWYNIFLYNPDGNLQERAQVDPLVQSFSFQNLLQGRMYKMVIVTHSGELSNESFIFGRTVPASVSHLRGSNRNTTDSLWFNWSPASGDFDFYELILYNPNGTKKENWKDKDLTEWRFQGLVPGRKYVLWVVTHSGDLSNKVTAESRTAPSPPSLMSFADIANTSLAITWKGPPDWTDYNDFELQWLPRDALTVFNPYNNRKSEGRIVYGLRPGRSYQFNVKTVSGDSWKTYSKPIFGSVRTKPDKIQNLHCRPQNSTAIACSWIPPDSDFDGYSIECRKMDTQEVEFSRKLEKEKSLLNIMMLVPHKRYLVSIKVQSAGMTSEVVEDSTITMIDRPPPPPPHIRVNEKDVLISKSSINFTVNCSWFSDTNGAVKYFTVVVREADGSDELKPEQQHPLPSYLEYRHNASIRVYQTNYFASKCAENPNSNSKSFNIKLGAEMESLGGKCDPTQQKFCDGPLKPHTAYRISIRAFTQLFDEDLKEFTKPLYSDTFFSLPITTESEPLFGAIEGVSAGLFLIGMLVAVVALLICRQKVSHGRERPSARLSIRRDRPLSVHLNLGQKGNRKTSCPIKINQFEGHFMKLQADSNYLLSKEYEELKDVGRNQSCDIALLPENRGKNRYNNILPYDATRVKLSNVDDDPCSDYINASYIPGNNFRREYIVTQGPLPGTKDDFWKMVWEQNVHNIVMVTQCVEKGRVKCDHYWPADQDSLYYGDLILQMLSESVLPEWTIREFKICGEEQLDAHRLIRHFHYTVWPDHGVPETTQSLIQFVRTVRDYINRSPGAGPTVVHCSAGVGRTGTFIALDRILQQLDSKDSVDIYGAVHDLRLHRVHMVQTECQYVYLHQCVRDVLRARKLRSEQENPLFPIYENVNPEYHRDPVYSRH
Chain of Tyrosine-protein phosphatase non-receptor type 14 (Homo sapiens) (Q15678 whole entry, looked up): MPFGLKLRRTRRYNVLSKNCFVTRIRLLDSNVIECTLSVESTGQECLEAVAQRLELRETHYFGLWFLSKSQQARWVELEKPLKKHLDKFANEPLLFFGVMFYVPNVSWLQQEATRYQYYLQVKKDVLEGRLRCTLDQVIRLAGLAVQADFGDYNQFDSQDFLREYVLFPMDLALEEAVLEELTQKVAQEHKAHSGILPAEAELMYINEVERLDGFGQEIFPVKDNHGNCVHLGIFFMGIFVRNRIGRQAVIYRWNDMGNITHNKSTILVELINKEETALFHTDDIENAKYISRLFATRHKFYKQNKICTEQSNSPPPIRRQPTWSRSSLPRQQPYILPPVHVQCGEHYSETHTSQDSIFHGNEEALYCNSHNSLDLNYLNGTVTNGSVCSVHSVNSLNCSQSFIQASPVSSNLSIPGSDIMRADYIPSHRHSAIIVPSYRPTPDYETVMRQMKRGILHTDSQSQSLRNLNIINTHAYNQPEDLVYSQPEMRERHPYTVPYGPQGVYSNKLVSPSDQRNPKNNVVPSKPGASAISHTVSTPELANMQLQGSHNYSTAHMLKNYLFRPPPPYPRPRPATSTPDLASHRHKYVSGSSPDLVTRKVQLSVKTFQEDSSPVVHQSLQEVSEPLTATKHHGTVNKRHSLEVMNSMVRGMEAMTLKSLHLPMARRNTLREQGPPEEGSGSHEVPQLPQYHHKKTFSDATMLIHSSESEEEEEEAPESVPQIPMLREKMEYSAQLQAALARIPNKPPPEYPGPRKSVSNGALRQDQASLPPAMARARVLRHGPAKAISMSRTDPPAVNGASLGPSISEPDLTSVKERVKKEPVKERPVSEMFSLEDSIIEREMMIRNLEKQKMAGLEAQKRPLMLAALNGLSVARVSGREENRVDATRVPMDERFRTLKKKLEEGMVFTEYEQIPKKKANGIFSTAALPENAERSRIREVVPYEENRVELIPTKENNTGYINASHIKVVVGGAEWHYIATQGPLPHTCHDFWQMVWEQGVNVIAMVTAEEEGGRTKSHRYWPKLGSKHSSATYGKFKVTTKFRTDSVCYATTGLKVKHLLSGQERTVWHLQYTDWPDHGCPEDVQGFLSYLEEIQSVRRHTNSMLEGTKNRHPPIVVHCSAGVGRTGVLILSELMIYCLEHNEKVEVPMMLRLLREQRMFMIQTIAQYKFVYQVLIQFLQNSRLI
Chain of human Protein Tyrosine Phosphatase Non-receptor Type 1 (PTPN1), PTPN1 (gene 5770) (P18031 whole entry, looked up): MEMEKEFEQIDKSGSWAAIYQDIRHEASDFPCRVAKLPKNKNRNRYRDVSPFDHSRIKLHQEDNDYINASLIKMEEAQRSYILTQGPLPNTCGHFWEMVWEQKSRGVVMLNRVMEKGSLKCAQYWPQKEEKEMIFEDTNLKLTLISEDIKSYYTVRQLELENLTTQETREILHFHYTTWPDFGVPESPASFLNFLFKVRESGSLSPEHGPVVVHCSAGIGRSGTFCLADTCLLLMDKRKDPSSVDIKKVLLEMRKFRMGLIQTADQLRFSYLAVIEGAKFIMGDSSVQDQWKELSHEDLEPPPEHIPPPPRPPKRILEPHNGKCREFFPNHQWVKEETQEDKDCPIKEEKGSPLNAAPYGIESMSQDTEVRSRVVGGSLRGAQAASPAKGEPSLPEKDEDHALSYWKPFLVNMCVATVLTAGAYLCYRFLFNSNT

Turning to `CCN(Cc1cccc(S(=O)(=O)O)c1)c1ccc(C(=C2C=CC(=[N+](CC)Cc3cccc(S(=O)(=O)O)c3)C=C2)c2ccccc2S(=O)(=O)[O-])cc1`, the values for the AC50 in test [1] and in test [2] were 5.82 µM (active) and 11.9 µM (active), respectively.

As to `CCCCOC(=O)CC(CC(=O)OCCCC)(OC(C)=O)C(=O)OCCCC`, the outcome in test [3] was inactive.

Take `O=C1CCC(C2CCCCC2)CC1`: the call in test [4] was inactive.

Regarding `Clc1cc(Cl)c2c(c1)N=C1CCCCCN1C2`, the compound was classed as inactive in test [5] and in [6].

As for `CCCCCCCCCC(=O)O`, the outcome in test [7] and in [5] was inactive.

On to `CN1C(=O)N(c2ccccc2Br)Cc2cnc(Nc3ccc4c(c3)OCC(CO)O4)nc21` (stereo unspecified), for which the outcome in [8], in [2] and in test [6] was inactive.

Take `CC/C(=C(/CC)c1ccc(O)cc1)c1ccc(O)cc1`: the result in [4], in test [9], in test [2] and in test [5] was inactive.

Regarding `CCN(CC)C(=O)c1cc(S(=O)(=O)Cc2ccccc2)c(N2CCC(c3ccccc3)CC2)cc1N(CC)CCN(C)C`, in test [3], the call was inactive.

As for `CC[C@H](NC(=O)c1cc(F)ccc1NS(=O)(=O)c1cccc2cccnc12)c1ccccc1`, in [1], the compound was classed as inactive.

With `Oc1ccc2ccccc2c1`, the result in test [2] was inactive.

As to `CCCCCCCCN(C)CCCCCCCC`, the call in [7] was inactive.

`CCOC(=O)O[C@H](C)OC(=O)c1ccc2c(c1)cc(C(=O)NC1CCN(C(C)C)CC1)n2Cc1cc(-c2ccc(Cl)s2)on1`: in [1], the AC50 was 18.6 µM (active).

Consider `Cc1c2ccccc2c(C)c2c1ccc1ccccc12`, for which, in test [1], the compound was classed as inactive.

In the case of `O=C1c2ccccc2C(=O)N1CCc1noc(-c2ccc(CN3CCCCCC3)s2)n1`, the call in test [4] was inactive.

With `CC(C)(C)c1csc(-c2cc3cc(OCc4ccccc4CC(=O)O)ccc3o2)n1`, the compound was called inactive in [8] and in test [4].

On to `c1ccc2ccccc2c1`, for which the call in [1] and in test [4] was inactive.

On to `CC(C)(O)c1ccc(CNC(=O)c2cccnc2Oc2ccc3nonc3c2)cc1`, for which the compound was classed as inactive in [7].

With `COc1cc(C(=O)NC2CCN(C)CC2)ccc1Nc1ncc2c(n1)N(C1CCCC1)CC(F)(F)C(=O)N2C`, the compound was classed as inactive in [2].

In the case of `c1ccc(C[n+]2cccc3ccccc32)cc1`, the compound was called inactive in [8] and in [10].

On to `CC[C@@H]1C[C@H](N(Cc2cc(C(F)(F)F)cc(C(F)(F)F)c2)C(C)=O)c2cc(C(F)(F)F)ccc2N1C(=O)OC(C)C`, for which the compound was classed as inactive in test [8].
